From PubChem
phage Ecoli inh – E. coli growth loss with phage present. growth absorbance. inhibition, % at 11.9 µM. 360,000 tested, 0.26% active. AID 651602; in the data active = inhibition above about 11%
Tat export inh – E. coli Tat transport inhibition; E. coli MC4100 TorA-mCherry Tat export, fluorescence; inhibition, % at 10 µM; AID 488895; 340,000 tested, 0.036% active;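 active = mean replicate inhibition at least 50% and at least half of replicates individually reaching 50%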;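 note: exported cargo escapes ClpAP degradation while cytoplasmic cargo is degraded and loses fluorescence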
E coli growth-1 – bacterial growth inhibition, counter-screen for AddAB inhibitors; E. coli V3065 growth, OD600 absorbance, 18 h; inhibition, % at 11.9 µM; 330,000 tested, 0.27% active;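 active = inhibition above the campaign's mean inhibition across all tested compounds plus 3 SD, cut at about 9.9% in these data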;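 note: uninfected addAB+ strain grown without phage in ampicillin broth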
pCIP destab – lowers stability of the mouse p/CIP coactivator protein; F442A p/CIP-EGFP cells, EGFP fluorescence, 16 h; decrease of EGFP signal, % at 10 µM; 290,000 tested, 0.01% active; AID 1984;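 active = EGFP signal decrease of at least 30% at 10 µM or well 3 SD below plate mean, unless failing retest; inactive = the rest, including hits failing retest or dose response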
AddAB inh – less growth of phage-infected E. coli with AddAB; E. coli expressing H. pylori AddAB, absorbance growth; inhibition, % at 11.9 µM; 330,000 tested, 0.29% active; AID 435030; in the data active = inhibition above about 12%
E coli growth-2 – blocks Escherichia coli growth; OD600, 23 h; active compounds read low; OD600 absorbance (test concentration not listed); 330,000 tested, 0.21% active;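 active = OD600 absorbance below the run mean of sample wells minus 3.6 SD, in any replicate, cut at about 0.56 in these data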
AddAB confirm – growth loss of T4-infected E. coli expressing H. pylori AddAB, confirmed | shares compounds with AddAB inh | E. coli V3065 expressing H. pylori AddAB, T4 phage, OD; T4 phage with gene 2 nonsense mutations | inhibition, % at 11.9 µM | 880 tested, 64% active | AID 488942;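 active = mean inhibition above a set limit taken from the earlier primary screen, cut at about 13% in these data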;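 note: higher means less bacterial growth since AddAB block lets phage replicate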
RecBCD counter – reduces growth of phage-infected RecBCD+ E. coli, AddAB inhibitor counter-screen; shares compounds with AddAB inh; E. coli V66 + mutant T4 phage, OD growth; inhibition, % at 11.9 µM; 880 tested, 73% active; AID 488955;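 active = mean inhibition above the mean of solvent-only control wells plus 3 SD, cut at about 4% in these data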;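 note: optical density read after an 18 h incubation at 37 °C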
bact viab count – reduces bacterial viability, AddAB inhibitor counter-screen; inhibition, % at 11.9 µM; shares compounds with AddAB inh; 880 tested, 35% active; absorbance (AddAB counterscreen); in the data active = inhibition above about 25%
RecBCD conf – growth loss of phage-infected V66 E. coli, RecBCD confirmation screen; shares compounds with phage Ecoli inh; E. coli V66 + T4 2- phage, growth OD; inhibition, % at 11.9 µM; 890 tested, 45% active;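 active = mean inhibition over triplicates exceeding the hit threshold derived in the original primary screen, cut at about 11% in these data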
Ecoli viability – counter-screen for RecBCD inhibitors: inhibitors of bacterial viability; shares compounds with phage Ecoli inh; E. coli viability, absorbance (OD) growth; inhibition, % at 11.9 µM; 890 tested, 29% active; AID 651983; in the data active = inhibition above about 20%;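 note: E. coli strain V66 grown with compound alone and no phage infection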
AddAB phage OD – growth loss of phage-infected AddAB E. coli, RecBCD counter-screen; shares compounds with phage Ecoli inh; E. coli expressing H. pylori AddAB + T4 phage, OD growth; gene 2 mutant T4, recBCD-deleted host; inhibition, % at 11.9 µM; 890 tested, 45% active;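 active = mean inhibition above the solvent-only control wells' mean plus 3 SD, cut at about 22% in these data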;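 note: higher means less bacterial growth from phage killing when AddAB is blocked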
Hits are given with their value; 0 = inactive; ? = inconclusive; - = no result given. Most compounds without a hit are left out; they make up all but 0.51% or so of the library.

SMILES | phage Ecoli inh | Tat export inh | E coli growth-1 | pCIP destab | AddAB inh | E coli growth-2 | AddAB confirm | RecBCD counter | bact viab count | RecBCD conf | Ecoli viability | AddAB phage OD
Cc1cc(C)cc(NC(=O)Cn2cc3c(n2)CCCCC3)c1 | - | - | 0 | 0 | 0 | 0 | - | - | - | - | - | -
CCCCN1CCC(CN2C(=O)C(=O)NC[C@@H]2Cc2ccccc2)CC1 | 0 | 0 | - | - | - | - | - | - | - | - | - | -
CC1=NN(c2ccccc2)C(=O)C1C(=O)C(=O)Nc1ccc(F)cc1 (stereo unspecified) | 0 | 0 | 0 | 0 | 0 | 0 | - | - | - | - | - | -
N#Cc1c(-c2ccccc2)ccn(Cc2ccccc2Cl)c1=O | 0 | 0 | 0 | 0 | 0 | - | - | - | - | - | - | -
CC(=O)N1CCN(c2cc3c(cc2F)c(=O)c(C(=O)O)cn3C2CC2)CC1 | 96.3 | 62.4 | 101.0 | 0 | 102.1 | 0.067 | 98.7 | 99.1 | 98.6 | 101.0 | 102.2 | 101.8
O=c1[nH]c(=O)n(C2OC(CO)C(O)C(O)C2O)cc1F (stereo unspecified) | 0 | - | - | - | - | - | - | - | - | - | - | -
COc1c(O)cc2oc(-c3ccc(O)cc3)cc(=O)c2c1O | 0 | 0 | 0 | 0 | 0 | 0 | - | - | - | - | - | -
COc1cccc(NC(=O)CN(C)C(=O)CC2CCCCC2)c1 | 0 | 0 | - | - | - | 0 | - | - | - | - | - | -
CCCCNC(=O)O[C@@H]1C[C@H]2CCCC(=O)N3CC[C@@H](C1)[C@@H]23 | 0 | 0 | 0 | 0 | 0 | - | - | - | - | - | - | -
C[C@H]1O[C@@H](n2cc(F)c(=O)[nH]c2=O)[C@H](O)[C@@H]1O | 32.3 | 0 | 42.3 | - | 36.1 | - | 41.5 | 25.1 | 38.3 | 46.6 | 30.8 | 52.9
CCc1cn(C2CC(O)C(CO)O2)c(=O)[nH]c1=O (stereo unspecified) | 12.0 | 0 | 13.4 | - | 19.6 | 0 | 35.4 | 12.5 | 0 | 14.0 | 0 | 31.0
CN1CCN(c2c(F)cc3c(=O)c(C(=O)O)cn4c3c2OCN4C)CC1 | 99.1 | 138.5 | 98.7 | 0 | 98.6 | 0.07 | 100.8 | 100.2 | 100.8 | 102.0 | 102.5 | 102.6
O=C(O)CCCN1C(=O)/C(=C/c2cn(-c3ccccc3)nc2-c2cccs2)SC1=S | 0 | ? | - | 0 | - | 0 | - | - | - | - | - | -
COc1ccc(NC(=O)NNC(=O)c2cc(C3CC3)nc3ccccc23)c(OC)c1 | 0 | 0 | 0 | 0 | 0 | 0 | - | - | - | - | - | -
CCN1/C(=C/c2cc[n+](CCCS(=O)(=O)[O-])c3ccccc23)Sc2ccccc21 | 0 | 0 | 0 | 0 | 0 | 0 | - | - | - | - | - | -
CCSc1nsc(NC(=O)Nc2cccc(F)c2)n1 | 14.7 | 0 | 25.4 | 0 | 18.5 | - | 13.2 | 15.8 | 0 | 16.1 | 0 | 22.0
Nc1nc(SCc2ccccc2)sc1C(=O)N1CCCCC1 | 0 | - | - | - | - | - | - | - | - | - | - | -
O=C(NC(=S)NNC(=O)c1cnccn1)c1ccc(Cl)cc1 | 0 | 0 | 0 | 0 | 0 | 0 | - | - | - | - | - | -
COc1cccc(NC(=S)Nc2ccc(F)cc2)c1 | 0 | 0 | 0 | 0 | 0 | 0 | - | - | - | - | - | -
COCCN=c1scc(-c2cccs2)n1/N=C/c1ccc(O)c(O)c1O | 15.2 | 0 | 11.5 | 0 | 14.5 | - | 13.7 | 11.3 | 0 | 0 | 0 | 0
Cc1cc(C)c(NC(=O)c2cn3c4c(c(N5CCN(C)CC5)c(F)cc4c2=O)OCC3C)c(C)c1 (stereo unspecified) | 96.7 | 0 | 97.0 | 0 | 96.6 | 0.049 | 101.3 | 100.1 | 100.7 | 99.0 | 100.4 | 101.1
O=C(NCc1ccco1)c1cc(-c2ccccc2)nn1CC1CC(c2cccc([N+](=O)[O-])c2)=NO1 (stereo unspecified) | 0 | 0 | 0 | - | 0 | 0 | - | - | - | - | - | -
C=CCc1cccc(/C=N/NC(=O)CCC(=O)Nc2ccc(F)cc2)c1O | 13.2 | 0 | 10.6 | 0 | 13.1 | - | 14.4 | 15.7 | 0 | 0 | 0 | 0
CCC(CC)c1nnc(NC(=O)CCN2C(=O)c3ccccc3C2=O)s1 | 0 | 0 | 0 | 0 | 0 | 0 | - | - | - | - | - | -
COc1ccccc1C(NC(C)=O)c1cc(Cl)c2cccnc2c1O (stereo unspecified) | 0 | 0 | 0 | 0 | 0 | 0 | - | - | - | - | - | -
SMILES | phage Ecoli inh | Tat export inh | E coli growth-1 | pCIP destab | AddAB inh | E coli growth-2 | AddAB confirm | RecBCD counter | bact viab count | RecBCD conf | Ecoli viability | AddAB phage OD
CCNC(=O)CC(C)=NNC(=O)C12CC3CC(CC(C3)C1)C2 | - | - | - | - | - | 0 | - | - | - | - | - | -
O=C(/C=C/c1cccs1)NC(=S)NNC(=O)c1ccccc1O | 20.6 | 0 | 22.5 | 0 | 25.7 | 0 | 19.2 | 22.5 | 0 | 0 | 0 | 23.1
Brc1ccc(N/N=C(/N=Nc2nn[nH]n2)c2ccccc2)cc1 | 26.3 | 0 | 30.3 | 0 | 29.7 | - | 21.5 | 25.9 | 25.4 | 21.0 | 22.9 | 27.6
O=[N+]([O-])c1cc2cccnc2c2ncccc12 | 0 | - | 0 | 0 | 0 | 0 | - | - | - | - | - | -
C=CCc1cccc(/C=N/NC(=O)CNc2ccccc2OC)c1O | 13.6 | 0 | 0 | 0 | 13.1 | - | 16.2 | 10.4 | 0 | 0 | 0 | 0
CCN1CCN(c2cc3c(cc2F)c(=O)c(C(=O)O)cn3C2CC2)CC1 | 102.2 | 146.4 | 99.7 | 0 | 99.4 | 0.064 | 98.7 | 99.6 | 99.2 | 102.0 | 103.8 | 103.0
O=C(NC(=S)NNC(=O)c1cc2ccccc2cc1O)c1ccco1 | 19.9 | 0 | 16.6 | 0 | 15.4 | - | 15.4 | 24.2 | 0 | 13.7 | 0 | 0
O=C(O)c1ccc(NC(=S)NC(NC(=O)c2ccco2)C(Cl)(Cl)Cl)cc1 (stereo unspecified) | 0 | 0 | 0 | 0 | 0 | 0 | - | - | - | - | - | -
CCOC(=O)C1(NC(=O)CN2C(=O)c3ccccc3C2=O)CCCC1 | 0 | 0 | - | - | - | 0 | - | - | - | - | - | -
O=C(NNC(=O)c1cc2ccccc2cc1O)Nc1ccc(Br)cc1 | 14.6 | 0 | 10.7 | 0 | 15.3 | 0 | 13.7 | 17.1 | 0 | 0 | 0 | 0
N#Cc1c(-c2ccccc2)ccn(Cc2cccc(Cl)c2)c1=O | 15.1 | 0 | 16.1 | 0 | 21.4 | 0 | 27.4 | 15.8 | 0 | 0 | 0 | 0
CC(=O)NC(c1cccs1)c1cc(F)c2cccnc2c1O (stereo unspecified) | 0 | 0 | 0 | - | 0 | 0 | - | - | - | - | - | -
COc1ccc(C)cc1NC(=O)NNC(=O)c1cc2ccccc2cc1O | 12.5 | 0 | 15.3 | 0 | 16.4 | 0 | 17.5 | 14.2 | 0 | 0 | 0 | 0
COc1ccc(C(=O)NC(=S)NNC(=O)c2ccccc2O)cc1 | 12.2 | 0 | 18.3 | 0 | 14.7 | 0 | 18.7 | 23.0 | 0 | 12.2 | 0 | 22.4
COc1ccc2cc(C(=O)CS(=O)(=O)c3ccccc3)c(=O)oc2c1 | 0 | 0 | 0 | 0 | 0 | 0 | - | - | - | - | - | -
CC(C)(CSc1nncn1N)NS(=O)(=O)c1ccc(Cl)cc1 | 0 | 0 | 0 | 0 | 0 | 0 | - | - | - | - | - | -
